Results reported in PubChem BioAssay (NCATS).
A number with no mark means an inactive call. Records with an inconclusive call do not appear. Where a call stands in place of a potency, no number is given. Active and inactive are the calls of the source. Calls come from the whole dose curve; as a rule, active = well fitted curve in the direction sought with a large enough effect; inconclusive = small, poorly fitted or top-dose-only effect, or another doubt; inactive = no such curve, though single readings can be large; an effect the other way counts as inactive or inconclusive.

Columns and labels:
[1] = Cell Proliferation Assay against the TMD8 Cell Line (Caspase readout at 16 hrs) (AID 651712); note: potency is the fitted concentration of half-maximal effect
Summary of the method: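 Caspase-Glo luminescence measured apoptosis after a 16 h, 37 C compound exposure of TMD8 cells (500 cells/well, 5% FBS RPMI). DMSO set 0% and bortezomib at 9.2 uM final set 100% activity.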

[2] = Cell Proliferation Assay against the TMD8 Cell Line (Caspase readout at 8 hrs) (AID 651713); note: potency is the fitted concentration of half-maximal effect
Summary of the method: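 Apoptosis read-out: Caspase-Glo luminescence after 8 h compound exposure of TMD8 lymphoma cells at 37C, 5% CO2. Signals were normalized as percent activity between DMSO and bortezomib (9.2 uM final) controls.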

[3] = qHTS for small molecule inhibitors of Yes1 kinase: Counter Assay (AID 686950);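 note: no kinase present so only ADP-Glo detection of a fixed ADP amount is tested; luminescence from ADP-Glo reporting ADP in a fixed ATP and ADP mixture; series mostly up to about 77 µM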
Summary of the method: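 ADP-Glo luminescence read after a 60 min room-temperature incubation of compound with an ATP/ADP mix (0.08 mM/0.02 mM) and no kinase, following a 20 min compound preincubation. Signal scaled between ATP+ADP (max) and 0.1 mM ATP-only (min) wells; Tris pH 7.5, Mg2+, DTT.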

Compound	Potency [1]	Potency [2]	outcome [3]
Clc1ccc(-c2nc3sccn3c2C=NOCc2ccc(Cl)c(Cl)c2)cc1	inactive	inactive	inactive
OC[C@H]1O[C@@H](n2cnc3c2NC=NC[C@@H]3O)C[C@H]1O	inactive	inactive	inactive
CC(C)(C)COc1ccc(-n2cc(C(=O)O)cn2)cc1C#N	inactive	inactive	inactive
O=C(Nc1ccccc1-c1cn2c(CN3CCNCC3)csc2n1)c1cnc2ccccc2n1	inactive	–	inactive
CC(C)C(=O)Nc1ncc(-c2cc(C(F)F)nn2-c2c(Cl)cccc2Cl)s1	16.6 µM (active)	inactive	inactive
O=c1cc(N2CCOCC2)oc2c(-c3cccc4c3sc3ccccc34)cccc12	–	20.9 µM (active)	inactive
Cc1ccc(F)c(NC(=O)Nc2ccc(-c3cccc4[nH]nc(N)c34)cc2)c1	inactive	inactive	inactive
O=C1C(Cl)=C(NCCN2CCOCC2)C(=O)c2ncccc21	inactive	inactive	inactive
CN(C)C1CCN(C(=O)c2ccc(NC(=O)Nc3nc(N4CCOCC4)nc(N4CCOCC4)n3)cc2)CC1	6.62 µM (active)	–	inactive
CO[C@H]1C[C@@H]2CC[C@@H](C)[C@@](O)(O2)C(=O)C(=O)N2CCCC[C@@H]2C(=O)O[C@H]([C@H](C)C[C@@H]2CC[C@H](OCCO)[C@H](OC)C2)CC(=O)[C@H](C)C=C(C)[C@@H](O)[C@@H](OC)C(=O)[C@H](C)C[C@H](C)C=CC=CC=C1C	inactive	–	inactive
COc1cccc2c1CCCC2CCCN1CCN(C2CCCCC2)CC1 (stereo not drawn)	23.5 µM (active)	29.6 µM (active)	inactive
NC(CO)(CO)CCc1ccc(Sc2cccc(OCc3ccccc3)c2)cc1Cl	inactive	–	inactive
N#Cc1ccc(NC(=O)Nc2ccccc2Br)c2n[nH]nc12	inactive	inactive	inactive
O=C(O)c1ccc(-c2cc3cccnc3c(-c3ccc4nonc4c3)n2)cc1	inactive	inactive	inactive
CC(C)[C@H](CO)Nc1nc(Nc2ccc(C(=O)O)c(Cl)c2)c2ncn(C(C)C)c2n1	inactive	inactive	inactive
CC(C)(C(=O)NCC(F)(F)C(F)(F)F)C(=O)N[C@@H]1C(=O)Nc2ccccc2-c2ccccc21	inactive	inactive	inactive
COc1ncc(-c2ccc3nccc(-c4ccnnc4)c3c2)cc1NS(=O)(=O)c1ccc(F)cc1F	inactive	–	inactive
COc1cc(Nc2ncc(F)c(Nc3ccc4c(n3)NC(=O)C(C)(C)O4)n2)cc(OC)c1OC	inactive	inactive	inactive
